The nature of assay [1]: qHTS assay to identify aromatase inhibitors - cell viability counter screen (AID 743084).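 Note: cells stimulated with testosterone during compound exposure; nearly all actives have a fitted effect of over 55% in size.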 Note: potency is the fitted concentration of half-maximal effect. Background: Quantitative high-throughput screening tests each substance at several concentrations.
The target of assay [2] is Aryl hydrocarbon receptor (Homo sapiens) (UniProt P35869). The assay can be described thus: qHTS assay to identify small molecule that activate the aryl hydrocarbon receptor (AhR) signaling pathway (AID 743085).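 For activation: HG2L7.5c1 human HepG2 liver cells with stably integrated DRE-driven firefly reporter; series mostly up to about 70 µM.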 Note: nearly all actives have a fitted effect of over 15% in size. Note: potency is the fitted concentration of half-maximal effect. The gist of the method: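 Compounds were tested in HepG2 hepatocellular carcinoma cells harbouring a stably integrated luciferase gene under control of 20 DREs. Increased reporter signal after 24 h treatment at 37C was taken as AhR activation.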

The nature of assay [3]: qHTS assay to identify small molecule that activate the aryl hydrocarbon receptor (AhR) signaling pathway - cell viability counter screen (AID 743086). Note: nearly all actives have a fitted effect of over 45% in size. Note: potency is the fitted concentration of half-maximal effect. The method, boiled down:
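Cytotoxicity counter screen: CellTiter-Fluor signal (30 min, 37 C) in 4000 HepG2 cells/well carrying the DRE-luciferase reporter, following 24 h compound exposure at 37 C.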

In assay [4] the target is Peroxisome proliferator-activated receptor gamma (Homo sapiens) (UniProt P37231). The assay can be described thus: qHTS assay to identify small molecule agonists of the peroxisome proliferator-activated receptor gamma (PPARg) signaling pathway (AID 743094; active = well fitted activation curve with a large enough effect in the signal ratio in the repeat runs, not every such curve was filed as active; the % refers to the signal ratio). The method, boiled down: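 GeneBLAzer PPARg UAS-bla HEK293H cells were plated, rested 5 h, then exposed to compounds for 17 h at 37C. Beta-lactamase activity was read by LiveBLAzer B/G FRET substrate fluorescence after 1 h at room temperature.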

For assay [5] the target is unchanged. The assay can be described thus: qHTS assay to identify small molecule antagonists of the peroxisome proliferator-activated receptor gamma (PPARg) signaling pathway (AID 743191; calls by dose curve; note: series mostly up to about 63 µM; nearly all actives have a fitted effect of over 30% in size). The method, boiled down: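 Beta-lactamase reporter under UAS control in HEK293H PPARg-bla cells; compound treatment 17 h at 37C. Read-out: fluorescence intensity after 1 h room-temperature incubation with LiveBLAzer B/G FRET substrate.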

The nature of assay [6]: qHTS assay to identify small molecule antagonists of the peroxisome proliferator-activated receptor gamma (PPARg) signaling pathway - cell viability counter screen (AID 743194). Note: nearly all actives have a fitted effect of over 55% in size. The gist of the method: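 Viability was measured as CellTiter-Glo luminescence in GeneBLAzer PPARg UAS-bla HEK293H cells. These cells had been exposed 17 h at 37 C to compounds together with rosiglitazone at 50 nM final, with the beta-lactamase readout taken in the same wells.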

A short description of assay [7]: qHTS assay for small molecule agonists of the antioxidant response element (ARE) signaling pathway (AID 743202; active = well fitted activation curve with a large enough effect in the signal ratio in the repeat runs, not every such curve was filed as active; the % refers to the signal ratio; note: potency is the fitted concentration of half-maximal effect). The gist of the method:
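Quantitative high-throughput format in HepG2 cells bearing an integrated ARE-beta-lactamase reporter. Compound exposure lasted 16 h at 37 C, and fluorescence was read 2 h after adding LiveBLAzer B/G substrate at room temperature.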

Assay [8] can be described thus: qHTS assay for small molecule agonists of the antioxidant response element (ARE) signaling pathway - cell viability counter screen (AID 743203; calls by dose curve; note: nearly all actives have a fitted effect of over 55% in size). The gist of the method: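 ARE-bla HepG2 cells were plated, rested 5 h at 37C/5% CO2, then exposed to compounds in DMSO for 16 h. Viability was read as CellTiter-Glo luminescence after 30 min at room temperature, in the same wells as the ARE screen.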

A short description of assay [9]: qHTS assay for small molecule activators of the heat shock response signaling pathway - cell viability counter screen (AID 743209). Note: nearly all actives have a fitted effect of over 50% in size. The method, boiled down: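 HSE-bla HeLa cells plated overnight, then exposed to Tox21 compounds (23 nL in DMSO) for 5 h at 37 C. After the bla reporter read, CellTiter-Glo was added in the same wells and luminescence read after 30 min at room temperature.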

Assay [10] in a line: qHTS assay to identify small molecule agonists of the peroxisome proliferator-activated receptor delta (PPARd) signaling pathway - cell viability counter screen (AID 743211). Note: nearly all actives have a fitted effect of over 55% in size. The method, boiled down: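 Counter screen for cytotoxicity run in parallel with the PPARd reporter screen. Beta-lactamase reporter HEK293H cells exposed to compounds 17 h; ATP-based CellTiter-Glo luminescence quantified viability.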

Assay [11] deals with Peroxisome proliferator-activated receptor delta (Homo sapiens) (UniProt Q03181). The assay can be described thus: qHTS assay to identify small molecule agonists of the peroxisome proliferator-activated receptor delta (PPARd) signaling pathway (AID 743212; calls by dose curve). The method, boiled down:
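HEK293H PPARd-bla cells; 5 h preincubation 37 C/5% CO2; compound (DMSO) 37 C; LiveBLAzer B/G FRET substrate 2 h RT; fluorescence intensity.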

Assay [12] can be described thus: qHTS assay to identify small molecule antagonists of the peroxisome proliferator-activated receptor delta (PPARd) signaling pathway - cell viability counter screen (AID 743213). Note: nearly all actives have a fitted effect of over 50% in size. The gist of the method: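 Cytotoxicity counter screen: CellTiter-Glo luminescence read 30 min after addition, in the same wells as the reporter assay. There, PPARd UAS-bla HEK293H cells (3000/well) were treated 17 h at 37 C with compound and 300 nM L165041.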

In assay [13] the target is Peroxisome proliferator-activated receptor delta (Homo sapiens) (UniProt Q03181). The assay can be described thus: qHTS assay to identify small molecule antagonists of the peroxisome proliferator-activated receptor delta (PPARd) signaling pathway (AID 743215; active = well fitted inhibition curve with a large enough effect in the signal ratio in the repeat runs, not every such curve was filed as active; the % refers to the signal ratio;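 note: cells stimulated with agonist L165041 at 300 nM final during compound exposure; series mostly up to about 62 µM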). The method, boiled down:
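PPARd-bla HEK293H cells (UAS-bla reporter) preincubated 5 h, then given compound plus 300 nM final L165041 agonist for 17 h at 37 C. Beta-lactamase activity read by LiveBLAzer B/G FRET substrate fluorescence after 2 h at room temperature.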

A short description of assay [14]: qHTS assay to identify small molecule agonists of the farnesoid-X-receptor (FXR) signaling pathway - cell viability counter screen (AID 743218). Note: nearly all actives have a fitted effect of over 45% in size. The method, boiled down:
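FXR-UAS-bla HEK 293T cells exposed to compounds for 16 h at 37C. Cytotoxicity read in the same wells by CellTiter-Glo luminescence after 30 min at room temperature, following the beta-lactamase FRET read.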

Assay [15] deals with Vitamin D3 receptor (Homo sapiens) (UniProt P11473). The assay can be described thus: qHTS assay to identify small molecule agonists of the vitamin D receptor (VDR) signaling pathway (AID 743222; calls by dose curve). The gist of the method:
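VDR-bla cells plated 4 h at 37 C, then exposed to compounds for 16 h at 37 C. Beta-lactamase reporter activity measured by fluorescence after 2 h room-temperature loading with LiveBLAzer B/G FRET substrate.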

Assay [16] has the same target. The assay can be described thus: qHTS assay to identify small molecule antagonists of the vitamin D receptor (VDR) signaling pathway (AID 743223; active = well fitted inhibition curve with a large enough effect in the signal ratio in the repeat runs, not every such curve was filed as active; the % refers to the signal ratio). The method, boiled down:
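Cells carrying a VDR-driven beta-lactamase reporter (VDR-bla) were co-treated with compound and 3 nM final 1alpha,25-dihydroxyvitamin D3 for 16 h at 37C; reporter activity was measured as FRET substrate fluorescence after 2 h at room temperature.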

A short description of assay [17]: qHTS assay for small molecule activators of the heat shock response signaling pathway (AID 743210; active = well fitted activation curve with a large enough effect in the signal ratio in the repeat runs, with a control signal flat, not every such curve was filed as active; the % refers to the signal ratio;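 note: HeLa cells with beta-lactamase reporter driven by heat shock elements; series mostly up to about 63 µM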). The gist of the method:
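HeLa HSE-bla cells, overnight plating; cpd in DMSO 5 h, 37 C; LiveBLAzer B/G FRET substrate 2.5 h RT; fluorescence intensity read.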

Assay [18] in a line: qHTS assay to identify small molecule antagonists of the farnesoid-X-receptor (FXR) signaling pathway - cell viability counter screen (AID 743221; active = well fitted cell-killing curve with a large enough effect in the repeat runs, not every such curve was filed as active; note: nearly all actives have a fitted effect of over 50% in size). The method, boiled down: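 Multiplexed counter screen: viability of FXR-bla HEK 293T cells under agonist stimulation by chenodeoxycholic acid (50 uM, final) and test compound for 16 h at 37 C, measured by CellTiter-Glo luminescence in the reporter wells.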

In assay [19] the target is Bile acid receptor (Homo sapiens) (UniProt Q96RI1). The assay can be described thus: qHTS assay to identify small molecule antagonists of the farnesoid-X-receptor (FXR) signaling pathway (AID 743217; active = well fitted inhibition curve with a large enough effect in the signal ratio in the repeat runs, not every such curve was filed as active; the % refers to the signal ratio). The method, boiled down:
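FXR-UAS-bla HEK 293T cells (beta-lactamase reporter) given compound plus chenodeoxycholic acid (50 uM final), 16 h at 37C. LiveBLAzer B/G FRET substrate added for 2 h at room temperature; fluorescence read.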

The target is the same in assay [20]. The assay can be described thus: qHTS assay to identify small molecule agonists of the farnesoid-X-receptor (FXR) signaling pathway (AID 743220; active = well fitted activation curve with a large enough effect in the signal ratio in the repeat runs, not every such curve was filed as active; the % refers to the signal ratio). The method, boiled down:
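Beta-lactamase reporter under UAS control in GeneBLAzer FXR HEK 293T cells (5000/well) measured with LiveBLAzer FRET substrate after 2 h at room temperature. Compound exposure lasted 16 h at 37C.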

Values joined by “and” are separate entries in the source; they are usually repeats but may differ in a detail not shown here. Equal values may be shown once. Results filed as inconclusive are left out. More than one record can exist for a structure, and the calls need not agree. Active and inactive are the calls of the source. Unless noted, calls come from the whole dose curve; as a rule, active = well fitted curve in the direction sought with a large enough effect in the repeat runs; inconclusive = weak or mixed curves; inactive = no such curve, though single readings can be large; an effect the other way counts as inactive or inconclusive.

Chain of Bile acid receptor (Homo sapiens) (Q96RI1 whole entry, looked up): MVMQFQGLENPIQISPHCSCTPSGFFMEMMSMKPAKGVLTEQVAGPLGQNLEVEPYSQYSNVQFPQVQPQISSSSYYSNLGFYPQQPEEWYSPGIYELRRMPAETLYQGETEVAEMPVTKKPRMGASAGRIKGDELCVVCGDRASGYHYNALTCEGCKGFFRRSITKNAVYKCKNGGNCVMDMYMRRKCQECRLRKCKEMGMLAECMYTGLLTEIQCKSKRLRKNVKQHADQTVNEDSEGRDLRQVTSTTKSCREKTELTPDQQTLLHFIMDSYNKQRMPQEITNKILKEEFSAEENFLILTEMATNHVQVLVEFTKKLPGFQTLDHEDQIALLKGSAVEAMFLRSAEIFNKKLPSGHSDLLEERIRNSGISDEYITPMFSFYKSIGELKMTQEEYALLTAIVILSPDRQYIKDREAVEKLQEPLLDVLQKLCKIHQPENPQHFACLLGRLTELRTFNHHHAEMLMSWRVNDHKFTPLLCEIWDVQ
Chain of Peroxisome proliferator-activated receptor delta (Homo sapiens) (Q03181 whole entry, looked up): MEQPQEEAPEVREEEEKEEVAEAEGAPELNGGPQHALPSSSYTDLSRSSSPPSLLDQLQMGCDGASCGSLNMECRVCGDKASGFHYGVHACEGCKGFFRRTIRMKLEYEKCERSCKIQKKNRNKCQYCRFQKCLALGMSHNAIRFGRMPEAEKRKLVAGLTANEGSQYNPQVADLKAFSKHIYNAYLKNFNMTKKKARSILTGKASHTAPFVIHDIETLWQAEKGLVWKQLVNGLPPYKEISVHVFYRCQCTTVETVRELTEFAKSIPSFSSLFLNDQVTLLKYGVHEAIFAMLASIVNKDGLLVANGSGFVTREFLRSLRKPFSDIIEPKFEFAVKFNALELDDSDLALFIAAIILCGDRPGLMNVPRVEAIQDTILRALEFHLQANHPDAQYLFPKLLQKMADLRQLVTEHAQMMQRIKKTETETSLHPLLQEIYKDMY
Chain of Vitamin D3 receptor (Homo sapiens) (P11473 whole entry, looked up): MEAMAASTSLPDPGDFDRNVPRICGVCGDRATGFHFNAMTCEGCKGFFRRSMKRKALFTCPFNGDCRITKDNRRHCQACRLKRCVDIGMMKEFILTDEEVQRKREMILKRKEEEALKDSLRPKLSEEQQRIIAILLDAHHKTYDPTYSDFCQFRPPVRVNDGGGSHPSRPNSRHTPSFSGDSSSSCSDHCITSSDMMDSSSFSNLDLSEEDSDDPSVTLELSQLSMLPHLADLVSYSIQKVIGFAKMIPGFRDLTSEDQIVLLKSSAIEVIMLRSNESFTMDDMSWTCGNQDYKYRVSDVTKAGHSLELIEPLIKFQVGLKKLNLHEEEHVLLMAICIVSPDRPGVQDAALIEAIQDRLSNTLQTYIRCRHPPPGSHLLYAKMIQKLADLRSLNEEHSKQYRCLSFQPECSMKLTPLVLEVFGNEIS
Chain of Aryl hydrocarbon receptor (Homo sapiens) (P35869 whole entry, looked up): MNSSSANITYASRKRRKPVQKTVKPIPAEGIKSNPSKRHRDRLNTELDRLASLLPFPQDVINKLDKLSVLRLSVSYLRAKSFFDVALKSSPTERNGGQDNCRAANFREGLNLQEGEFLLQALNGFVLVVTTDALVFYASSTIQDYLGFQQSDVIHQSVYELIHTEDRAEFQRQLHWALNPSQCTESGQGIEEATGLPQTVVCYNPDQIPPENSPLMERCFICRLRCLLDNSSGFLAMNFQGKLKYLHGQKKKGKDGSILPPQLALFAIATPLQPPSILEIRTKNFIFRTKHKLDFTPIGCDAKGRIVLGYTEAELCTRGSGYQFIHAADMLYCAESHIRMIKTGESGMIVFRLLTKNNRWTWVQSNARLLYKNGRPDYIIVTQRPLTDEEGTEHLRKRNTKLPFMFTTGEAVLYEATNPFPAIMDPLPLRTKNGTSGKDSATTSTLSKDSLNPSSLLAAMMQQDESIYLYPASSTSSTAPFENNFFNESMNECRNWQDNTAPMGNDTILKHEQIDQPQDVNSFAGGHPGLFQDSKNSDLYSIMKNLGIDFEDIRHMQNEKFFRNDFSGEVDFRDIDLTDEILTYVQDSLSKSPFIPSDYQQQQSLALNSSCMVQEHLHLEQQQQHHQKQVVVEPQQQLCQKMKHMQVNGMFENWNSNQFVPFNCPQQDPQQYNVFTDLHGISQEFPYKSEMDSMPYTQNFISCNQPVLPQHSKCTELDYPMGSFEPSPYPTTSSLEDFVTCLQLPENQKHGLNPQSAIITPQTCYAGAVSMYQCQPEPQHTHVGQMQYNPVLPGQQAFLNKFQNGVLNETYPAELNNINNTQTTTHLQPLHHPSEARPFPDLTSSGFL
Chain of Peroxisome proliferator-activated receptor gamma (Homo sapiens) (P37231 whole entry, looked up): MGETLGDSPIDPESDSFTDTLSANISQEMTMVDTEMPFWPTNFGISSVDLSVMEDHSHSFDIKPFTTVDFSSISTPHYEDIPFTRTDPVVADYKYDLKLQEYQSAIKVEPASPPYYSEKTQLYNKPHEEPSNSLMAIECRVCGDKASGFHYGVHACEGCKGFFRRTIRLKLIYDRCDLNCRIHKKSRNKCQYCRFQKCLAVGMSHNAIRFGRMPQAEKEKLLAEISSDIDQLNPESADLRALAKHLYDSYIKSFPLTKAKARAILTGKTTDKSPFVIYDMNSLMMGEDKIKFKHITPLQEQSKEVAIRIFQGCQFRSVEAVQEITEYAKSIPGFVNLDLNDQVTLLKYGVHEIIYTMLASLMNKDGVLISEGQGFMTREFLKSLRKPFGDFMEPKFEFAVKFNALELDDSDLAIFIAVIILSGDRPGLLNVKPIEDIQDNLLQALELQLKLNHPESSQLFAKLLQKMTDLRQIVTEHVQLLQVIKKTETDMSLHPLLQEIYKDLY

With `CCCCCC1C(=O)CCC1CC(=O)OC` (configuration not stated), the Potency entry in assay [1], in assay [2], in assay [3], in assay [5], in assay [6] and in [7] was “inactive” throughout. Moreover, the Potency entry in [8], in assay [9], in assay [10], in assay [12] and in [14] was “inactive” each time. Moreover, the call in assay [4], in assay [11], in assay [13], in assay [15] and in assay [16] was inactive.
As for `Nc1ccc2c(c1)C(=O)c1ccccc1C2=O`, the Potency is 60 µM (active) and inactive in assay [1]; 4.77 µM (active) and 3.06 µM (active) in assay [2]; 60 µM (active) in assay [3]. Moreover, the result in assay [4], in [17], in assay [11] and in [13] was inactive. In addition, the Potency result in assay [5], in assay [8], in assay [9], in assay [10], in assay [12] and in [14] was “inactive” in each case.
Regarding `CC[C@]12CCCN3CCc4c(n(c5ccccc45)[C@@](O)(C(=O)OC)C1)[C@@H]32`, the Potency result in assay [1], in assay [2], in assay [3], in assay [5], in assay [7] and in [8] was “inactive” each time. Moreover, the Potency entry in [9], in [10], in [12], in assay [14] and in [18] was “inactive” throughout. In addition, the call in assay [4], in assay [17], in assay [15] and in assay [16] was inactive.
Turning to `Cc1ccc(S(=O)(=O)NCl)cc1`, the Potency result in assay [1], in [2], in assay [3], in assay [5], in [6] and in assay [7] was “inactive” throughout. Besides, the Potency entry in [8], in assay [9], in [10], in [12], in assay [14] and in assay [18] was “inactive” throughout. The compound was called inactive in [4], in assay [11] and in [13].
For `CC(C)=CCO`, the Potency result in [1], in assay [2], in assay [3], in [5], in assay [8] and in [9] was “inactive” throughout. Further, the Potency entry in assay [10], in assay [12] and in [14] was “inactive” in each case. The result in assay [4], in assay [17], in assay [11], in assay [15] and in assay [16] was inactive.
As for `COc1cc([C@H]2Oc3cc([C@H]4Oc5cc(O)cc(O)c5C(=O)[C@@H]4O)ccc3O[C@@H]2CO)ccc1O`, the Potency entry in assay [1], in assay [2], in [3], in assay [5], in assay [8] and in assay [9] was “inactive” each time. The Potency result in assay [10], in assay [12], in assay [19], in assay [14] and in [18] was “inactive” throughout. For the same compound, the outcome in assay [4], in [17] and in assay [20] was inactive.
Turning to `CN(C)/N=N/c1nc[nH]c1C(N)=O`, the Potency result in assay [1], in [2], in assay [3], in [5], in [6] and in assay [7] was “inactive” throughout. Also, the Potency entry in [8], in assay [9], in assay [10], in assay [12], in [19] and in assay [14] was “inactive” in each case. The Potency entry in assay [18] is “inactive”. For the same compound, the result in assay [4], in [17], in assay [11], in assay [13] and in assay [20] was inactive.
As to `c1ccc2c(c1)ccc1cc3c(ccc4ccccc43)cc12`, the Potency entry in assay [1], in assay [3], in assay [6], in assay [8], in assay [9] and in [10] was “inactive” each time. Further, the Potency entry in assay [12], in [19] and in assay [14] was “inactive” throughout. Also, the Potency in [2] is 958 nM (active) and 121 nM (active); in [7], 538 nM (active) and 959 nM (active). For the same compound, the compound was called inactive in assay [17], in [11], in assay [13] and in assay [20].
Regarding `ClC/C=C/CCl`, the Potency entry in assay [1], in assay [3], in [5], in assay [6], in [8] and in assay [9] was “inactive” each time. The Potency result in assay [10], in [12], in [14] and in assay [18] was “inactive” in each case. In addition, the compound was called inactive in assay [4], in [17], in assay [11], in assay [13], in assay [15] and in assay [16]. The Potency in assay [7] was 24.1 µM (active) and 24.5 µM (active).

(Values after PubChem BioAssay (Tox21).)
